Records with an inconclusive call do not appear. The source made the active and inactive calls. How the source made its calls: active means hit-call score of the fitted dose curve at least 0.9, where 1 is the maximum; inconclusive means response in the unintended direction; inactive means score below 0.9.

This experiment can be described thus: ACEA_ER_80hr: ACEA Biosciences xCELLigence Real-Time Cell Analysis on Estrogen Receptor Agonism for Proliferation (AID 2282667). Conditions: T47D proliferation, impedance (xCELLigence), 80 h. In outline: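 Estrogen-driven proliferation is captured as electrode impedance in T47D cells 80 h after compound addition. Test articles ran at 8 concentrations, 1:4 dilutions from 100 uM final, in two replicate plates.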
On to `Fc1ccc(C2(Cn3cncn3)OC2c2ccccc2Cl)cc1` (stereo not given), for which the outcome was inactive.

As to `CC(C)OC(=O)Nc1ccccc1`, the molecule was called inactive.

`O=P(O)(O)CN(CP(=O)(O)O)CP(=O)(O)O`: the outcome was inactive.

A word on the AC50: it is the concentration giving half of the maximal activity seen. For `Cc1ccc2ccccc2c1C`, the AC50 is 13.5 µM (active).

Take `Nc1ccc(N=Nc2ccc(-c3ccc(N=Nc4c(S(=O)(=O)O)cc5cc(S(=O)(=O)O)c(N=Nc6ccccc6)c(O)c5c4N)cc3)cc2)c(N)c1`: the molecule was classed as inactive.

Turning to `CNC(=O)O/N=C/C(C)(C)S(C)=O` (stereo not given), the molecule was called inactive.

As for `CCCCCCCCSC(=O)Oc1cc(Cl)nnc1-c1ccccc1`, the AC50 is 50 µM (active).

In the case of `ClCc1ccccn1`, the molecule was classed as inactive.

Take `COc1ccccc1OC`: the molecule was called inactive.

For the molecule `C1CCC(NC2CCCCC2)CC1`, the call was inactive.

The record behind these values is PubChem BioAssay (EPA / NIEHS).
